Our source for the outcome and AC50 values is PubChem BioAssay (EPA / NIEHS).

Active and inactive are the calls of the source. How the source made its calls: active means hit-call score of the fitted dose curve at least 0.9, where 1 is the maximum; inactive means score below 0.9.

Broadly, the AC50 is the midpoint of the concentration-response curve, whichever way the signal moves.

This assay is described as follows: ATG_EGR_CIS: Attagene CIS-FACTORIAL HepG2 Assay for human Early Growth Response 1 (EGR1) (AID 2282938). Particulars: HepG2 Attagene CIS-FACTORIAL EGR reporter mRNA; actives raise or lower the signal. On the procedure:
ATG_CIS is a cell-based, multiplexed-readout assay that uses HepG2, a human liver cell line, with measurements taken at 24 hours after chemical dosing in a 24-well plate.ATG_EGR_CIS is one of 52 assay component(s) measured or calculated from the ATG_CIS assay. It is designed to make measurements of mRNA induction, a form of inducible reporter, as detected with fluorescence intensity signals by Reverse transcription polymerase chain reaction (RT-PCR) and Capillary electrophoresis technology.Data from the assay component ATG_EGR_CIS was analyzed into 1 assay endpoint. This assay endpoint, ATG_EGR_CIS, was analyzed with bidirectional fitting relative to DMSO as the negative control and baseline of activity. Using a type of inducible reporter, measures of mRNA for gain or loss-of-signal activity can be used to understand the reporter gene at the transcription factor-level as they relate to the gene EGR1. Furthermore, this assay endpoint can be referred to as a primary readout, because this assay has produced multiple assay endpoints where this one serves a reporter gene function. To generalize the intended target to other relatable targets, this assay endpoint is annotated to the dna binding intended target family, where the subfamily is zinc finger.
Human liver HepG2 cells are transiently transfected with multiple reporter transcription units (MRTUs) in 6-well plates using FuGene 6 reagent (Roche; 3 ml FuGene/1 mg DNA). The MRTU constructs are regulated by a cis-regulating element (promoter). […] A major difference between the CIS and TRANS system is that in CIS activities of endogenous TFs are measured, whereas the TRANS assay evaluates changes in activities of exogenous, chimeric NR-Gal4 proteins. […] At the end of 24 hour incubation, total RNA was isolated using TriZol reagent (Invitrogen). The isolated RNA is then reverse-transcribed using oligo(dT) primer and Mo-MLV reverse transcriptase (Invitrogen) with DNAse I (Ambion) treatment for 30 min. The one-tenth of the produced cDNA was amplified by PCR using Taq DNA polymerase (Invitrogen) and two reporter sequence-specific primers. The PCR products were fluorescently labeled by primer extension with 6-arboxyfluorescein (6-FAM) 5'-labeled reporter sequence-specific primer (2 min at 95 C, 20 s at 68 C and 10 min at 72 C) and these products were digested with 5U of HpaI (New England Biolabs) for 2h at 37 C. The fragments were purified using Qiaquick PCR columns (Qiagen), analyzed on an ABI 3130xL genetic analyzer (Applied Biosystems) with peak positions identified by using a set of X-rhodamine (ROX)-labeled MapMarker1000 molecular weight standards (BioVentures). The raw capillary electrophoresis data was processed using Attagraph software (Attagene).
Turning to `CC=CCO`, the compound was called inactive.
As to `Cc1oncc1C(=O)Nc1ccc(C(F)(F)F)cc1`, the compound was classed as inactive.
For the compound `C=C(C)C(=O)OCCO`, the result was inactive.
Same read-out and setting: the entry for `O=C(C=Cc1ccccc1)OCc1ccccc1` is “inactive”; for `C=C1C2CCC(C2)C1(C)C` (stereo not given) it is “inactive”; for `Cn1c(=O)[nH]c2ncn(C)c2c1=O` it is “inactive”.
Turning to `CCOC(=O)c1ccccc1C(=C1C=C(Br)C(=O)C(Br)=C1)c1cc(Br)c(O)c(Br)c1`, the AC50 was 33.4 µM (active).
`CC(C)=CCC[C@H](C)CCO`: the outcome was inactive.
On the same count and under the same terms, as for `O=C1OC(=O)c2cc(Oc3ccc4c(c3)C(=O)OC4=O)ccc21`, the entry is “inactive”; as for `C1=Cc2ccccc2C1`, “inactive”; as for `CCN(CC)c1ccc(C(=O)c2ccccc2C(=O)O)c(O)c1`, “inactive”.
Same read-out and setting: as for `COc1ccc([C@@H]2CC(=O)c3c(O)cc(O[C@@H]4O[C@H](CO[C@@H]5O[C@@H](C)[C@H](O)[C@@H](O)[C@H]5O)[C@@H](O)[C@H](O)[C@H]4O)cc3O2)cc1OC`, the entry is “inactive”.
Still for that read-out and setting: the entry for `O=c1cc[nH]c(=S)[nH]1` is “inactive”; for `c1ccc(-c2ccccn2)nc1` it is “inactive”.
Take `CC1OC1C1CCC2(C)OC2C1` (stereo not given): the result was inactive.
Take `CCC(C)OC(=O)c1ccc(O)cc1` (stereo not given): the compound was classed as inactive.
For `c1ccc2c(c1)ccc1ncccc12`, the outcome was inactive.
For the compound `CC(C)c1ccc(C#N)cc1`, the compound was called inactive.
Take `CCOC(=O)CC`: the result was inactive.
The same measure, in the same setting: the entry for `C=CC(C)(CCC=C(C)C)OC(=O)CC(C)C` (stereo not given) is “inactive”.
Same read-out and setting: the entry for `Clc1nc2ccccc2s1` is “inactive”.
In the case of `C/C=C\C/C=C/CCCCCCCCOC(C)=O`, the AC50 is 100 µM (active).
Turning to `CCC(C)(C)C1CCCCC1OC(C)=O` (stereo not given), the compound was classed as inactive.
`CC(=O)OC1C2(C)CCC(C2)C1(C)C` (stereo not given): the compound was classed as inactive.
Same read-out and setting: as for `CC(=O)c1ccc[nH]1`, the entry is “inactive”; as for `CCCCCCCCCCCCCOP(=O)(O)O`, “inactive”; as for `O=C(O)c1ccccc1Nc1cccc(C(F)(F)F)c1`, “inactive”.
Same read-out and setting: as for `C=CC(=O)NC(C)(C)CS(=O)(=O)O`, the entry is “inactive”; as for `[Cl][Nd]([Cl])[Cl]`, “inactive”.
As for `CCCC(C)CCC(C)=O` (stereo not given), the outcome was inactive.
Still for that read-out and setting: the entry for `CCCCCCCC/C=C\CCCCCCCC(=O)O` is “inactive”.
Same read-out and setting: as for `O=C(O)C(c1ccc(Cl)cc1)c1ccc(Cl)cc1`, the entry is “inactive”; as for `NNC(=O)c1cccc(C(=O)NN)c1`, “inactive”.
The same measure, in the same setting: as for `O=C(Cl)c1cc(C(=O)Cl)cc(C(=O)Cl)c1`, the entry is “inactive”.
In the case of `NC(=O)C1CO1` (stereo not given), the call was inactive.
Same read-out and setting: as for `C=C[C@](C)(O)CC[C@@H]1[C@@]2(C)CCCC(C)(C)[C@@H]2CC[C@@]1(C)O`, the entry is “inactive”; as for `CC(C)(C)c1ccc(OC(=O)c2ccccc2O)cc1`, “inactive”.
On the same count and under the same terms, the entry for `O=C1C(N(CO)C(=O)NCO)N(CO)C(=O)N1CO` (stereo not given) is “inactive”; for `CC(C)CC(O)Cc1ccccc1` (stereo not given) it is “inactive”; for `CC(=O)OCCC1CCCCC1` it is “inactive”.
